{"source": "the supplement of paper PMC4466140", "assay_in_all_cases": "SPOT peptide array binding signal intensity (averaged, normalized) (arbitrary units (background-subtracted, floor 0; scale differs between SH3 domains)); higher = stronger binding of the SH3 domain to the peptide", "key": {"AgAbp1": {"target": "AgAbp1", "procedure,_shortened": "(§1)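 Four yeast species supplied the SH3 domains, which were expressed as GST fusions in E. coli BL21(DE3) and purified on glutathione Sepharose. Incubation with cellulose membranes carrying synthetic 15-mer peptides, cysteines exchanged for serines, ran overnight at 4°C at 10 μg/ml in TBS-based blocking buffer. Binding signal is reported as normalized, background-subtracted spot intensity averaged over replicates, in arbitrary units not shared between domains.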"}, "AgBbc1": {"target": "AgBbc1", "procedure,_shortened": "as §1"}, "AgBem1-D1": {"target": "AgBem1-D1", "procedure,_shortened": "as §1"}, "AgBzz1-D1": {"target": "AgBzz1-D1", "procedure,_shortened": "as §1"}, "AgBzz1-D2": {"target": "AgBzz1-D2", "procedure,_shortened": "as §1"}, "AgCyk3": {"target": "AgCyk3", "procedure,_shortened": "as §1"}, "AgFus1": {"target": "AgFus1", "procedure,_shortened": "as §1"}, "AgHof1": {"target": "AgHof1", "procedure,_shortened": "as §1"}, "AgHse1": {"target": "AgHse1", "procedure,_shortened": "as §1"}, "AgLsb1": {"target": "AgLsb1", "procedure,_shortened": "as §1"}, "AgLsb4": {"target": "AgLsb4", "procedure,_shortened": "as §1"}, "AgMyo5": {"target": "AgMyo5", "procedure,_shortened": "as §1"}, "AgNbp2": {"target": "AgNbp2", "procedure,_shortened": "as §1"}, "AgRvs167": {"target": "AgRvs167", "procedure,_shortened": "as §1"}, "AgSho1": {"target": "AgSho1", "procedure,_shortened": "as §1"}, "AgSla1-D1-D2": {"target": "AgSla1-D1-D2", "procedure,_shortened": "as §1"}, "AgSla1-D3": {"target": "AgSla1-D3", "procedure,_shortened": "as §1"}, "CaAbp1-D1": {"target": "CaAbp1-D1", "procedure,_shortened": "as §1"}, "CaAbp1-D2": {"target": "CaAbp1-D2", "procedure,_shortened": "as §1"}, "CaBbc1": {"target": "CaBbc1", "procedure,_shortened": "as §1"}, "CaBem1-D1": {"target": "CaBem1-D1", "procedure,_shortened": "as §1"}, "CaBzz1-D1": {"target": "CaBzz1-D1", "procedure,_shortened": "as §1"}, "CaBzz1-D2": {"target": "CaBzz1-D2", "procedure,_shortened": "as §1"}, "CaCyk3": {"target": "CaCyk3", "procedure,_shortened": "as §1"}, "CaFus1": {"target": "CaFus1", "procedure,_shortened": "as §1"}, "CaHof1": {"target": "CaHof1", "procedure,_shortened": "as §1"}, "CaHse1": {"target": "CaHse1", "procedure,_shortened": "as §1"}, "CaLsb1": {"target": "CaLsb1", "procedure,_shortened": "as §1"}, "CaLsb4": {"target": "CaLsb4", "procedure,_shortened": "as §1"}, "CaMyo5": {"target": "CaMyo5", "procedure,_shortened": "as §1"}, "CaNbp2": {"target": "CaNbp2", "procedure,_shortened": "as §1"}, "CaRvs167": {"target": "CaRvs167", "procedure,_shortened": "as §1"}, "CaRvs167-3": {"target": "CaRvs167-3", "procedure,_shortened": "as §1"}, "CaSho1": {"target": "CaSho1", "procedure,_shortened": "as §1"}, "CaSla1-D1-D2": {"target": "CaSla1-D1-D2", "procedure,_shortened": "as §1"}, "CaSla1-D3": {"target": "CaSla1-D3", "procedure,_shortened": "as §1"}, "ScAbp1": {"target": "ScAbp1", "procedure,_shortened": "as §1"}, "ScBbc1": {"target": "ScBbc1", "procedure,_shortened": "as §1"}, "ScBem1-D1": {"target": "ScBem1-D1", "procedure,_shortened": "as §1"}, "ScBzz1-D1": {"target": "ScBzz1-D1", "procedure,_shortened": "as §1"}, "ScBzz1-D2": {"target": "ScBzz1-D2", "procedure,_shortened": "as §1"}, "ScCyk3": {"target": "ScCyk3", "procedure,_shortened": "as §1"}, "ScFus1": {"target": "ScFus1", "procedure,_shortened": "as §1"}, "ScHof1": {"target": "ScHof1", "procedure,_shortened": "as §1"}, "ScHse1": {"target": "ScHse1", "procedure,_shortened": "as §1"}, "ScLsb1": {"target": "ScLsb1", "procedure,_shortened": "as §1"}, "ScLsb2": {"target": "ScLsb2", "procedure,_shortened": "as §1"}, "ScLsb3": {"target": "ScLsb3", "procedure,_shortened": "as §1"}, "ScLsb4": {"target": "ScLsb4", "procedure,_shortened": "as §1"}, "ScMyo3": {"target": "ScMyo3", "procedure,_shortened": "as §1"}, "ScMyo5": {"target": "ScMyo5", "procedure,_shortened": "as §1"}, "ScNbp2": {"target": "ScNbp2", "procedure,_shortened": "as §1"}, "ScPex13": {"target": "ScPex13", "procedure,_shortened": "as §1"}, "ScRvs167": {"target": "ScRvs167", "procedure,_shortened": "as §1"}, "ScSho1": {"target": "ScSho1", "procedure,_shortened": "as §1"}, "ScSla1-D1-D2": {"target": "ScSla1-D1-D2", "procedure,_shortened": "as §1"}, "ScSla1-D3": {"target": "ScSla1-D3", "procedure,_shortened": "as §1"}, "SpAbp1-D1": {"target": "SpAbp1-D1", "procedure,_shortened": "as §1"}, "SpBbc1": {"target": "SpBbc1", "procedure,_shortened": "as §1"}, "SpBzz1-D1": {"target": "SpBzz1-D1", "procedure,_shortened": "as §1"}}, "data": [{"binder": "LTRRFPFLFPFDTRM", "values": [{"measurement": "SPOT peptide array binding signal intensity", "setting": "AgAbp1", "value": 4}, {"measurement": "SPOT peptide array binding signal intensity", "setting": "AgBbc1", "value": "≤ 0"}, {"measurement": "SPOT peptide array binding signal intensity", "setting": "AgBem1-D1", "value": 47}, {"measurement": "SPOT peptide array binding signal intensity", "setting": "AgBzz1-D1", "value": 13}, {"measurement": "SPOT peptide array binding signal intensity", "setting": "AgBzz1-D2", "value": 27}, {"measurement": "SPOT peptide array binding signal intensity", "setting": "AgCyk3", "value": 1}, {"measurement": "SPOT peptide array binding signal intensity", "setting": "AgFus1", "value": 198}, {"measurement": "SPOT peptide array binding signal intensity", "setting": "AgHof1", "value": 43.5}, {"measurement": "SPOT peptide array binding signal intensity", "setting": "AgHse1", "value": 1430}, {"measurement": "SPOT peptide array binding signal intensity", "setting": "AgLsb1", "value": 1.75}, {"measurement": "SPOT peptide array binding signal intensity", "setting": "AgLsb4", "value": 18}, {"measurement": "SPOT peptide array binding signal intensity", "setting": "AgMyo5", "value": 1.5}, {"measurement": "SPOT peptide array binding signal intensity", "setting": "AgNbp2", "value": 36}, {"measurement": "SPOT peptide array binding signal intensity", "setting": "AgRvs167", "value": 3.33}, {"measurement": "SPOT peptide array binding signal intensity", "setting": "AgSho1", "value": 21}, {"measurement": "SPOT peptide array binding signal intensity", "setting": "AgSla1-D1-D2", "value": 25.5}, {"measurement": "SPOT peptide array binding signal intensity", "setting": "AgSla1-D3", "value": 4}, {"measurement": "SPOT peptide array binding signal intensity", "setting": "CaAbp1-D1", "value": 573}, {"measurement": "SPOT peptide array binding signal intensity", "setting": "CaAbp1-D2", "value": 155}, {"measurement": "SPOT peptide array binding signal intensity", "setting": "CaBbc1", "value": 3.25}, {"measurement": "SPOT peptide array binding signal intensity", "setting": "CaBem1-D1", "value": 7}, {"measurement": "SPOT peptide array binding signal intensity", "setting": "CaBzz1-D1", "value": 40}, {"measurement": "SPOT peptide array binding signal intensity", "setting": "CaBzz1-D2", "value": 12.5}, {"measurement": "SPOT peptide array binding signal intensity", "setting": "CaCyk3", "value": 8}, {"measurement": "SPOT peptide array binding signal intensity", "setting": "CaFus1", "value": 1040}, {"measurement": "SPOT peptide array binding signal intensity", "setting": "CaHof1", "value": 0.5}, {"measurement": "SPOT peptide array binding signal intensity", "setting": "CaHse1", "value": 83.5}, {"measurement": "SPOT peptide array binding signal intensity", "setting": "CaLsb1", "value": "≤ 0"}, {"measurement": "SPOT peptide array binding signal intensity", "setting": "CaLsb4", "value": 9.5}, {"measurement": "SPOT peptide array binding signal intensity", "setting": "CaMyo5", "value": 13.8}, {"measurement": "SPOT peptide array binding signal intensity", "setting": "CaNbp2", "value": 249}, {"measurement": "SPOT peptide array binding signal intensity", "setting": "CaRvs167", "value": 10.2}, {"measurement": "SPOT peptide array binding signal intensity", "setting": "CaRvs167-3", "value": 43.2}, {"measurement": "SPOT peptide array binding signal intensity", "setting": "CaSho1", "value": 892}, {"measurement": "SPOT peptide array binding signal intensity", "setting": "CaSla1-D1-D2", "value": 30.5}, {"measurement": "SPOT peptide array binding signal intensity", "setting": "CaSla1-D3", "value": 20}, {"measurement": "SPOT peptide array binding signal intensity", "setting": "ScAbp1", "value": 39}, {"measurement": "SPOT peptide array binding signal intensity", "setting": "ScBbc1", "value": 0.5}, {"measurement": "SPOT peptide array binding signal intensity", "setting": "ScBem1-D1", "value": 14}, {"measurement": "SPOT peptide array binding signal intensity", "setting": "ScBzz1-D1", "value": 10}, {"measurement": "SPOT peptide array binding signal intensity", "setting": "ScBzz1-D2", "value": 10}, {"measurement": "SPOT peptide array binding signal intensity", "setting": "ScCyk3", "value": 374}, {"measurement": "SPOT peptide array binding signal intensity", "setting": "ScFus1", "value": 289}, {"measurement": "SPOT peptide array binding signal intensity", "setting": "ScHof1", "value": 0.5}, {"measurement": "SPOT peptide array binding signal intensity", "setting": "ScHse1", "value": 1600}, {"measurement": "SPOT peptide array binding signal intensity", "setting": "ScLsb1", "value": "≤ 0"}, {"measurement": "SPOT peptide array binding signal intensity", "setting": "ScLsb2", "value": "≤ 0"}, {"measurement": "SPOT peptide array binding signal intensity", "setting": "ScLsb3", "value": 27.5}, {"measurement": "SPOT peptide array binding signal intensity", "setting": "ScLsb4", "value": "≤ 0"}, {"measurement": "SPOT peptide array binding signal intensity", "setting": "ScMyo3", "value": 2.5}, {"measurement": "SPOT peptide array binding signal intensity", "setting": "ScMyo5", "value": 1.5}, {"measurement": "SPOT peptide array binding signal intensity", "setting": "ScNbp2", "value": 128}, {"measurement": "SPOT peptide array binding signal intensity", "setting": "ScPex13", "value": "≤ 0"}, {"measurement": "SPOT peptide array binding signal intensity", "setting": "ScRvs167", "value": 14.3}, {"measurement": "SPOT peptide array binding signal intensity", "setting": "ScSho1", "value": 335}, {"measurement": "SPOT peptide array binding signal intensity", "setting": "ScSla1-D1-D2", "value": 7}, {"measurement": "SPOT peptide array binding signal intensity", "setting": "ScSla1-D3", "value": 7.5}, {"measurement": "SPOT peptide array binding signal intensity", "setting": "SpAbp1-D1", "value": 195}, {"measurement": "SPOT peptide array binding signal intensity", "setting": "SpBbc1", "value": "≤ 0"}, {"measurement": "SPOT peptide array binding signal intensity", "setting": "SpBzz1-D1", "value": 53.5}]}]}
